The whole screen tested about 320,000 compounds, of which about 2,100 (0.66%) were called active. Inconclusive results (about 53%) are left out. The call rests on the fitted dose curve; in most records, active means well fitted inhibition curve with a large enough effect in the signal ratio, with a control signal flat (not every such curve was filed as active); inconclusive means small, poorly fitted or top-dose-only effect, or effect the other way, or a change in a side signal; inactive means flat fitted curve, though single readings scatter; the % refers to the signal ratio. The full list was thinned out, with actives kept by preference.

This note sets out measurements from PubChem BioAssay AID2685 (National Center for Advancing Translational Sciences (NCATS), 2010).
Potency means the concentration at half of the fitted maximal effect.

This assay in a line: qHTS Assay for Lipid Storage Modulators in Drosophila S3 Cells.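 On cell number change: cells counted by Cell Tracker Red CMTPX staining in the red channel.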 On lipid storage change, negative = inhibition: on the % scale 0 is the no-effect control and ±100 the full control effect. Particulars: BODIPY lipid droplet fluorescence, 18-24 h, cells fed with added oleic acid; cell number change: measured here: cell count max response; series mostly up to 46.1 µM; lipid storage change, negative = inhibition: at the top concentration. The method, boiled down:
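Drosophila S3 cells loaded with oleic acid (400 uM, as added) and compounds at several concentrations; lipid droplets imaged by 488-nm laser-scanning cytometry, 500–530 nm intensity and object ratio to cell channel. Percent activity normalized to 20 uM Triacsin C.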
As to `CCn1nc(NS(=O)(=O)c2ccccc2)c2cc3cccc(C)c3nc21`, the “lipid storage change, negative = inhibition” value was 12.4% (inactive) and the cell number change was determined as -3.04%.
For `N#Cc1ccc(Cl)cc1NC(=O)CNCc1cccs1`, the “lipid storage change, negative = inhibition” value is 18.5% (inactive) and the cell number change is 4.81%.
On to `O=C(O)CN1C(=O)CSc2ccccc21`, for which the “lipid storage change, negative = inhibition” value is -0.578% (inactive) and the cell number change was 2.34%.
For `CCOC(=O)c1sc(NC(=O)c2ccccc2OCC)nc1C`, in that order: 5.11% (inactive) and 6.73%.
With `CCOC(=O)C1CCN(C(=O)c2ccc(N(C)S(=O)(=O)c3ccc(OC)cc3)cc2)CC1`, the “lipid storage change, negative = inhibition” value is -25.7% (inactive) and the cell number change is -4.35%.
Regarding `COc1ccc(CC(=O)OCC(=O)Nc2ccc3c(c2)OCCO3)cc1OC`, the “lipid storage change, negative = inhibition” value was 3.05% (inactive) and the cell number change was 3.44%.
In the case of `COc1ccc(C(C)NC(=O)c2ccc([N+](=O)[O-])cc2)cc1OC` (stereo not drawn), the “lipid storage change, negative = inhibition” value is 3% (inactive) and the cell number change was 5.72%.
For the molecule `Cc1cc(C)cc(NC(=O)c2ccc([N+](=O)[O-])o2)c1`, the “lipid storage change, negative = inhibition” value was -20.6% (inactive) and the cell number change is -11.8%.
Regarding `COc1ccc(N=C2S/C(=C\c3cc(C)n(C)c3C)C(=O)N2C)cc1`, the “lipid storage change, negative = inhibition” value is -14.9% (inactive) and the cell number change amounted to 20.4%.
`CCOC(=O)[C@H]1[C@H]2COc3ccc(OC)cc3[C@@H]2N2C(=O)c3ccc(Cl)cc3NC(=O)[C@@]12C`: the Potency is 4.11 µM (active) and the cell number change was -6.2%.
With `Cc1ccccc1Cn1c(C)nc2ccccc21`, the Potency is 10.3 µM (active) and the cell number change is -15.1%.
Regarding `COc1ccc(CCNC(=O)CN(Cc2ccc(Cl)cc2)S(C)(=O)=O)cc1OC`, the molecule was called inactive and the cell number change amounted to 5.74%.
With `O=S(=O)(c1ccccc1)N1CCN(C2CCN(Cc3ccccc3)CC2)CC1`, the call was inactive and the cell number change is 9.59%.
For the molecule `O=C(O)CSCc1nc2ccccc2[nH]1`, the molecule was called inactive.
Turning to `COC(=O)[C@@H](NC(=O)NCc1cccc(OC)c1)C(C)C`, the “lipid storage change, negative = inhibition” value is 10.7% (inactive) and the cell number change was -13.3%.
In the case of `N=c1c(C(=O)NCCN2CCOCC2)cc2c(=O)n3ccccc3nc2n1CCCN1CCOCC1`, the Potency was 7.31 µM (active) and the cell number change was 8.12%.
`N#C/C(=C\c1cccs1)C(=O)NCc1ccccc1`: the “lipid storage change, negative = inhibition” value was -2.68% (inactive) and the cell number change is -1.86%.
In the case of `CCn1cc(CN2CCC(Oc3ccc(C(=O)N4CCCCC4)cc3)CC2)cn1`, the “lipid storage change, negative = inhibition” value is -6.41% (inactive).
Consider `COc1ccc(C)cc1NC(=O)c1ccccc1NS(=O)(=O)c1cccc2cccnc12`, for which the “lipid storage change, negative = inhibition” value was 1.11% (inactive) and the cell number change is -4.79%.
For `Cc1cc(C)nc(NC(C)(C)C(=O)O)n1`, the “lipid storage change, negative = inhibition” value is -23.2% (inactive) and the cell number change is 0.119%.
As to `CCCCN1C(=O)/C(=C/C=C2/CC(C)(C)CN2C)SC1=S`, the Potency is 9.2 µM (active) and the cell number change was 0.528%.
For the molecule `Cc1ccccc1NC(=O)c1ccccn1`, the molecule was classed as inactive.
Turning to `COc1ccc(OCCCCOc2ccccc2Cl)cc1`, the “lipid storage change, negative = inhibition” value was -0.0266% (inactive) and the cell number change came out at 0.395%.
Taken in the same sequence, the figures for `O=C(Nc1nnc(C2=COCCO2)o1)c1ccc(S(=O)(=O)N2CCOCC2)cc1` were 4.23% (inactive) and 17.2%.
Consider `CCOc1ccc(S(=O)(=O)NCCc2cn3ccccc3n2)cc1`, for which the outcome was inactive and the cell number change is 6.49%.
Consider `COCC(=O)N1CCC(Oc2ccc(C(=O)NCc3cc(C)n(C)n3)cc2)CC1`, for which the Potency is 16.4 µM (active) and the cell number change worked out at -3.12%.
With `N/C(=N\OC(=O)c1ccc([N+](=O)[O-])cc1)c1ccc(Br)cc1`, the molecule was called inactive and the cell number change worked out at 19%.
On to `COc1cc(CN(C(=S)NCC(=O)NC2CC2)C2CCCC2)cc(OC)c1OC`, for which the “lipid storage change, negative = inhibition” value was -7.95% (inactive) and the cell number change is 4.91%.
Taken in the same sequence, the figures for `Cc1ccc(N(CC(N)=O)C2SC(=O)NC2=O)cc1` (stereo not drawn) were -4.95% (inactive) and 8.58%.
Regarding `O=C(Cc1c(F)cccc1Cl)NCCCn1ccnc1`, the “lipid storage change, negative = inhibition” value was -0.0337% (inactive) and the cell number change was determined as -2.56%.
On to `O=C(NCCC1CCCCN1S(=O)(=O)c1ccc(F)cc1)C(=O)NC1CC1` (stereo not drawn), for which the outcome was inactive.
As to `CC(Oc1ccccc1)c1nnc(N)s1` (stereo not drawn), the “lipid storage change, negative = inhibition” value was -1.67% (inactive) and the cell number change is 14.9%.
As for `COc1ccc(Cl)cc1NS(=O)(=O)c1cccc(C(=O)NCC2(N(C)C)CCCCC2)c1`, the Potency is 32.6 µM (active) and the cell number change came to -25.5%.
As to `CCOc1ccc2oc(C(=O)OCC(=O)NC(=O)NC)c(C)c2c1`, the call was inactive and the cell number change is -6.07%.
For `CCn1cnc2c1c(=O)n(CC(=O)OC(C)C(N)=O)c(=O)n2Cc1ccccc1` (stereo not drawn), the “lipid storage change, negative = inhibition” value was -5.23% (inactive) and the cell number change is 10.8%.
Taken in the same sequence, the figures for `COc1cccc(/C=N/NC(=O)c2nc(-c3ccccc3)cc(-c3ccccc3)n2)c1O` were 5.35% (inactive) and -7.98%.
In the case of `O=C(Nc1cccc(C(F)(F)F)c1)c1cccnc1N1CCN(CCO)CC1`, the outcome was inactive.
Take `O=C(NCCO)C1(c2ccc(Cl)cc2)CCCC1`: the Potency is 20.6 µM (active) and the cell number change was found to be -14.3%.
With `C=CCNC(=S)NNC(=O)C(CCCC)CC(C)O` (stereo not drawn), the Potency was 29.1 µM (active) and the cell number change worked out at -5.26%.
With `COc1ccc(NC(=O)C2C(c3ccccc3)C2(Cl)Cl)cc1` (stereo not drawn), the “lipid storage change, negative = inhibition” value was -5.18% (inactive) and the cell number change stood at 19.2%.
Taken in the same sequence, the figures for `N#Cc1ccsc1NC(=O)CN(Cc1ccccc1)Cc1ccccc1` were 10.3% (inactive) and -9.01%.
On to `COc1ccc(Nc2c3c(nc4ccc(C)cc24)CCC3)cc1`, for which the Potency was 20.6 µM (active) and the cell number change came to 0.901%.
Consider `Nc1nonc1C(=O)N/N=C/c1ccc(Br)o1`, for which the “lipid storage change, negative = inhibition” value is -2.4% (inactive) and the cell number change is 5.25%.
`NC(=S)N/N=C\c1ccccc1OCc1ccccc1`: the “lipid storage change, negative = inhibition” value is 8.29% (inactive) and the cell number change was determined as 0.634%.
As for `COc1cc(NC(=O)c2ccccc2Cl)ccc1NC(=O)c1cccs1`, the result was inactive and the cell number change came to 16.4%.
Turning to `CC1CCN(c2ccc(NC(=O)c3ccc([N+](=O)[O-])o3)cc2)CC1`, the Potency was 16.4 µM (active) and the cell number change was 0.613%.
In the case of `COc1ccc(CC(=O)Nc2ccc(C(=O)Nc3ccccc3C(=O)O)cc2)cc1OC`, the molecule was called inactive and the cell number change was 17.1%.
As for `Cc1ccc2c(c1)C1CN(C)CCC1N2S(=O)(=O)c1ccc(C#N)cc1` (stereo not drawn), the “lipid storage change, negative = inhibition” value was 4.76% (inactive) and the cell number change is -11.9%.
On to `Cc1nc(Cc2ccc(OC(C)C)cc2)[nH]c(=O)c1CC(=O)O`, for which the “lipid storage change, negative = inhibition” value was 17.8% (inactive) and the cell number change is 12.4%.
`COc1ccc(C2C(C#N)=C(N)OC3=C2C(=O)CC(C)(C)C3)cc1Cn1nc(C)c([N+](=O)[O-])c1C` (stereo not drawn): the “lipid storage change, negative = inhibition” value was 9.69% (inactive) and the cell number change turned out to be 4.05%.
For the molecule `O=C(NN1CCOCC1)c1cc(-c2ccc(Br)s2)nc2ccccc12`, the “lipid storage change, negative = inhibition” value was 9.94% (inactive) and the cell number change was 18.5%.
As to `COCCn1c(=S)[nH]c2cc(C(=O)NC(C)C)ccc2c1=O`, the molecule was called inactive.
As to `O=C(CSc1nc2ccccc2s1)Nc1ccc(Cl)c(C(=O)O)c1`, the “lipid storage change, negative = inhibition” value is 2.06% (inactive) and the cell number change is 18.4%.
Take `C=CCn1c(=O)c2c(nc(-n3nc(C)cc3C)n2C)n(C)c1=O`: the molecule was called inactive.
Consider `Cc1ccc(S(=O)(=O)N2CCN(S(=O)(=O)c3ccc(C)cc3)C3OCCOC32)cc1` (stereo not drawn), for which the “lipid storage change, negative = inhibition” value was 10.1% (inactive) and the cell number change is -0.0898%.
`COc1ccc(OC)c2[nH]c(=O)c(CCNC(=O)c3ccc(S(=O)(=O)N4CCCC4)cc3)cc12`: the “lipid storage change, negative = inhibition” value was -1.53% (inactive) and the cell number change was 1.32%.
With `Cc1oc(/N=C/c2cccc([N+](=O)[O-])c2)c(C#N)c1C`, the Potency is 16.4 µM (active) and the cell number change was -19.3%.
In the case of `Cc1ccc(C(=O)c2c(NC(=O)c3cccnc3)sc3c2CCCC3)cc1`, the “lipid storage change, negative = inhibition” value is -14% (inactive) and the cell number change is 17.7%.
Turning to `CNNC(=S)NC1CC2CC1C1C=CCC21` (stereo not drawn), the “lipid storage change, negative = inhibition” value is 14.9% (inactive) and the cell number change worked out at 17.5%.
Turning to `NC(=O)Cn1cc(/C=N\NS(=O)(=O)c2cccc([N+](=O)[O-])c2)c2ccccc21`, the “lipid storage change, negative = inhibition” value was 2.72% (inactive) and the cell number change worked out at 1.79%.
